Experimental data: PubChem BioAssay (Tox21)
Where “and” joins values, the source holds several entries; their conditions need not be identical. Equal entries are not always repeated. Records with an inconclusive call do not appear. Some structures have more than one record in an assay (separate samples or runs), and their calls can disagree. Calls of active or inactive are those of the source. Unless noted, the call rests on the fitted dose curve.

Experiments:
[1] = Nuclear factor erythroid 2-related factor 2/antioxidant responsive element (Nrf2/ARE) small molecule agonists: qHTS cell viability counter screen in human keratinocytes (AID 1919968; active means well fitted curve in the direction sought with a large enough effect in the repeat runs; an effect the other way counts as inactive or inconclusive; further: nearly all actives have a fitted effect of over 55% in size)
Method in brief: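 Seed 1,500 KeratinoSens cells per well, then incubate 5 h at 37 C/5% CO2. Add compounds in DMSO and incubate 23 h. Add CellTiter-Fluor, wait 1 h and read fluorescence.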

[2] = Nuclear factor erythroid 2-related factor 2/antioxidant responsive element (Nrf2/ARE) small molecule agonists: luciferase reporter gene qHTS assay in human keratinocytes (AID 1919969); further: nearly all actives have a fitted effect of over 35% in size; further: potency means the concentration at half of the fitted maximal effect
[3] = biological target: Gonadotropin-releasing hormone receptor (Homo sapiens) (UniProt P30968); experiment: Human gonadotropin-releasing hormone receptor (GnRHR) small molecule agonists, calcium flux assay in GnRHR-HEK293 cells (AID 1920063); further: nearly all actives have a fitted effect of over 35% in size
Method in brief: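 Cells: HEK293 stably expressing human GnRHR. Steps: overnight (18 h) culture, 1 h calcium dye loading at 37 C, compound addition, kinetic fluorescence read at 480/540 nm. Each compound tested at 15 concentrations in triplicate.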

[4] = biological target: KiSS-1 receptor (Homo sapiens) (UniProt Q969F8); experiment: Human kisspeptin (KISS1R) small molecule agonists, calcium flux assay in KISS1R-HEK293 cells (AID 1920064; active means well fitted curve in the direction sought with a large enough effect in the repeat runs; an effect the other way counts as inactive or inconclusive)
Method in brief: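 Cells plated and incubated 18 h; dye added, 1 h at 37 C; compounds in DMSO pinned in; signal read at 480/540 nm every second for 3 min. Each compound tested at 15 concentrations in triplicate.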

[5] = G protein-coupled receptor (GPCR) small molecule agonists, calcium flux assay: HEK293 wild type cell line counter screen (AID 1920065)
Method in brief: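 Counter-screen of the Tox21 10K library for non-specific calcium release: dye-loaded cells received compounds in DMSO and were monitored by kinetic fluorescence (480/540 nm, 3 min). Fifteen concentrations, run in triplicate.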

[6] = p53 small molecule agonists, cell-based qHTS assay with human liver microsomes (AID 1963577);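 further: p53 response element beta-lactamase reporter cells with liver microsomes plus NADPH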
Method in brief: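 In this qHTS, p53 response-element beta-lactamase cells receive test compound together with a microsome/NADPH activating system (0.5 mg/mL final each) and are incubated 16 h at 37 C before LiveBLAzer fluorescence detection.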

[7] = p53 small molecule agonists, cell-based qHTS assay with rat liver microsomes (AID 1963578)
Method in brief: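 Agonist mode in p53RE-bla reporter cells, with compounds co-incubated 16 h at 37 C alongside 0.5 mg/mL rat liver microsomes and 0.5 mg/mL NADPH (final), followed by a 2 h LiveBLAzer detection step.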

[8] = p53 small molecule agonists, cell-based qHTS assay with human liver microsomes: qHTS cell viability counter screen (AID 1963579); further: nearly all actives have a fitted effect of over 45% in size; further: potency means the concentration at half of the fitted maximal effect
Method in brief: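 Metabolically activated exposure: compounds, human liver microsomes and NADPH (0.5 mg/mL final apiece) were added to p53RE-bla cells seeded 5 h earlier, left 16 h at 37 C, and then assessed for viability by CellTiter-Glo luminescence.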

[9] = p53 small molecule agonists, cell-based qHTS assay with rat liver microsomes: qHTS cell viability counter screen (AID 1963580); further: nearly all actives have a fitted effect of over 45% in size
Method in brief: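 p53RE-bla HCT-116 cells (4,000/well) rested 5 h at 37 C, then given Tox21 compounds in DMSO with rat liver microsomes (0.5 mg/mL final) plus NADPH (0.5 mg/mL final) for 16 h at 37 C. Viability read by CellTiter-Glo luminescence after 30 min at room temperature.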

[10] = p53 small molecule agonists, cell-based qHTS assay (AID 1963582; active means well fitted activation curve with a large enough effect in the signal ratio in the repeat runs, not every such curve was filed as active; the % refers to the signal ratio)
Method in brief: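 Quantitative HTS in p53RE-bla cells: after a 5 h settling period, compounds delivered in DMSO were left on cells for 16 h at 37 C, and reporter induction was measured as fluorescence following 2 h substrate loading.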

[11] = biological target: 5-hydroxytryptamine receptor 2A (Homo sapiens) (UniProt P28223); experiment: 5-hydroxytryptamine receptor 2A (HTR2A) small molecule agonists, cell-based qHTS assay (AID 1963587); further: nearly all actives have a fitted effect of over 30% in size
Method in brief: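 HTR2A-CHO cells, plated 18 h at 37 C/5% CO2, dye-loaded 1 h at 37 C; compounds in DMSO added by pin tool (agonist mode). Intracellular calcium flux read as kinetic fluorescence on FDSS over 2 min at 1 s intervals.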

[12] = biological target: Muscarinic acetylcholine receptor M1 (Homo sapiens) (UniProt P11229); experiment: Cholinergic receptor muscarinic 1 (CHRM1) small molecule antagonists, cell-based qHTS assay (AID 1963588); further: nearly all actives have a fitted effect of over 40% in size
Method in brief: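 CHRM1-CHO calcium-flux assay, antagonist mode. Cells were seeded 18 h, dye-loaded 1 h at 37 C and given compound for 5 min at RT, then acetylcholine was added at 50nM. FDSS fluorescence was read 3 min; 15 concentrations, three runs.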

[13] = biological target: Muscarinic acetylcholine receptor M1 (Homo sapiens) (UniProt P11229); experiment: Cholinergic receptor muscarinic 1 (CHRM1) small molecule agonists, cell-based qHTS assay (AID 1963589); further: nearly all actives have a fitted effect of over 35% in size
Method in brief: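 Agonist-mode qHTS in CHO cells stably carrying human muscarinic M1. Intracellular calcium is tracked by fluorescence every second after compound transfer; each compound runs at 15 concentrations in three independent runs.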

[14] = cAMP Responsive Elements (CRE) small molecule agonists, cell-based qHTS assay (AID 1963590)
Method in brief: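 Agonist mode qHTS in CRE-bla HEK 293T cells: compounds dosed from DMSO for 3 h at 37 C/5% CO2, followed by LiveBLAzer B/G FRET substrate for 2 h at room temperature.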

[15] = cAMP Responsive Elements (CRE) small molecule antagonists, cell-based qHTS assay (AID 1963591; active means well fitted inhibition curve with a large enough effect in the signal ratio in the repeat runs, not every such curve was filed as active; the % refers to the signal ratio)
Method in brief: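 Antagonist mode: test compounds are co-incubated with the adenylyl cyclase activator NKH477 (0.25 uM final) on CRE-bla HEK293T cells for 3 h at 37 °C, followed by LiveBLAzer substrate loading.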

[16] = biological target: Beta-2 adrenergic receptor (Homo sapiens) (UniProt P07550); experiment: Adrenergic beta2 receptor (ADRB2) small molecule antagonists, cell-based qHTS assay (AID 1963592); further: nearly all actives have a fitted effect of over 50% in size; further: potency means the concentration at half of the fitted maximal effect
Method in brief: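 Cells (CHO, stable ADRB2 overexpression) incubated 18-20hr at 37C; compounds added from DMSO; agonist mix (1nM isoproterenol, 100uM IBMX, 25uM Ro-20-1724) added; 0.5hr RT; d2-cAMP and anti-cAMP-cryptate added; 1hr RT; 665/615 nm read.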

[17] = biological target: Beta-2 adrenergic receptor (Homo sapiens) (UniProt P07550); experiment: Adrenergic beta2 receptor (ADRB2) small molecule agonists, cell-based qHTS assay (AID 1963593);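 further: CHO cells stably overexpressing human ADRB2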
Method in brief: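 CHO cells stably over-expressing ADRB2 were plated overnight at 37C, then dosed with compounds plus a stimulation mix containing 100uM IBMX and 25uM Ro-20-1724 for 0.5hr at room temperature. cAMP was measured by HTRF competition, 1hr.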

[18] = biological target: D(2) dopamine receptor (Homo sapiens) (UniProt P14416); experiment: Dopamine D2 receptor (DRD2) small molecule agonists, cell-based qHTS assay (AID 1963594); further: nearly all actives have a fitted effect of over 35% in size
Method in brief: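 HEK293 cells stably expressing DRD2 were cultured 24 h at 37 C, then given Ro20-1724 (0.1 mM final) and compounds for 10 min at room temperature. NKH477 (200nM) was then added for 30 min. cAMP was read by HTRF.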

[19] = biological target: D(2) dopamine receptor (Homo sapiens) (UniProt P14416); experiment: Dopamine D2 receptor (DRD2) small molecule antagonists, cell-based qHTS assay (AID 1963595; active means well fitted inhibition curve with a large enough effect in the signal ratio in the repeat runs, with a control signal flat; the % refers to the signal ratio)
Method in brief: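 HEK293 cells stably expressing DRD2, preincubated with 0.1 mM Ro20-1724 and compounds 10 min, were stimulated with 200 nM NKH477 plus 12 nM quinpirole for 30 min at room temperature; cAMP measured by HTRF (665/620 nm).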

[20] = p53 small molecule agonists, cell-based qHTS assay: qHTS cell viability counter screen (AID 1963581); further: nearly all actives have a fitted effect of over 45% in size
Method in brief: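 Cells: HCT-116 with p53 response element-driven beta-lactamase. Treatment: 16 h, 37 C, compounds in DMSO. Read: CellTiter-Glo luminescence after 30 min RT.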

Measured: Potency

Gonadotropin-releasing hormone receptor (Homo sapiens), sequence (P30968 whole entry, looked up): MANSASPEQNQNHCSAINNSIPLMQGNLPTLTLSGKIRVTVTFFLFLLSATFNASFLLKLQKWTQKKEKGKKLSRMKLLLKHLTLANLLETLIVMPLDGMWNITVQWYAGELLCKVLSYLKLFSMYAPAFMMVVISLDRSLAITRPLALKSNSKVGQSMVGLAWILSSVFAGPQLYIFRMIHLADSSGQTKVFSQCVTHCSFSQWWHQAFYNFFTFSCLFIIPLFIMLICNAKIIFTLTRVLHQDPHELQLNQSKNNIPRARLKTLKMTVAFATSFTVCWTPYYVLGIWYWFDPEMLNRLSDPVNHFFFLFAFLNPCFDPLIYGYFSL
5-hydroxytryptamine receptor 2A (Homo sapiens), sequence (P28223 whole entry, looked up): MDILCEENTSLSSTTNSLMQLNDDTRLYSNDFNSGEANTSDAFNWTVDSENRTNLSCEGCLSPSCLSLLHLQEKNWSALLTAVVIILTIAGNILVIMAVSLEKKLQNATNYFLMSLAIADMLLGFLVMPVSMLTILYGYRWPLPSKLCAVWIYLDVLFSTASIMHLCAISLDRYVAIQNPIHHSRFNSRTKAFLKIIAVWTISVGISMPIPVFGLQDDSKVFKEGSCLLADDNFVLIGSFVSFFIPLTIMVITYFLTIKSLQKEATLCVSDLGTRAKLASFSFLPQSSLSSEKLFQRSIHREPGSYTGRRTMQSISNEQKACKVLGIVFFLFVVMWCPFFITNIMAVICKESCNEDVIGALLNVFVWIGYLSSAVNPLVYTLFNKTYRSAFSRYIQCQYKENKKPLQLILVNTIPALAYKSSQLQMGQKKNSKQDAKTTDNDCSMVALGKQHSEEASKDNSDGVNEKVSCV
Muscarinic acetylcholine receptor M1 (Homo sapiens), sequence (P11229 whole entry, looked up): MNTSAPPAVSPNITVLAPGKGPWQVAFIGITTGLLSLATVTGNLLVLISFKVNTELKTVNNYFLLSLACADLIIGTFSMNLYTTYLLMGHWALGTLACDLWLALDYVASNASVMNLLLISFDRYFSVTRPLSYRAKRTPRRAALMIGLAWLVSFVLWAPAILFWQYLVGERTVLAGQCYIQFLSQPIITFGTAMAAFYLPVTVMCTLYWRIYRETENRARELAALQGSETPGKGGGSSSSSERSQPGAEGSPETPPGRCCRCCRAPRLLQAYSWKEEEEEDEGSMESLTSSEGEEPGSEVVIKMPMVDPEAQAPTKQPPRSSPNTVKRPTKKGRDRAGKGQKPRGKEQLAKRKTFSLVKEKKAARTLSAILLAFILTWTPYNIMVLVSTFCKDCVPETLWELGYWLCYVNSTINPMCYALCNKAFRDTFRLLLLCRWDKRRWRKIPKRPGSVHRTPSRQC
D(2) dopamine receptor (Homo sapiens), sequence (P14416 whole entry, looked up): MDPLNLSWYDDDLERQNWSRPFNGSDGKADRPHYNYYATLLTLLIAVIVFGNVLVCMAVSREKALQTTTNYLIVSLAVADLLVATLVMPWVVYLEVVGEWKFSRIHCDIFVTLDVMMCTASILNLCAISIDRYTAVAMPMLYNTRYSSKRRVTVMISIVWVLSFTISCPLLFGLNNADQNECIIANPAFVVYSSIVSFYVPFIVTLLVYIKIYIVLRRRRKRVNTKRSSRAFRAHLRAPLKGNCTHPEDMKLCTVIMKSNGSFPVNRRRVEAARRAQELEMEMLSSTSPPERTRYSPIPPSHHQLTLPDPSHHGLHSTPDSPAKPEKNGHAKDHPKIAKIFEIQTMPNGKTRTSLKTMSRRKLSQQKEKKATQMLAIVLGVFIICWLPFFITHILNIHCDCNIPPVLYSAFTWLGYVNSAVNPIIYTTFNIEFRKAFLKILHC
KiSS-1 receptor (Homo sapiens), sequence (Q969F8 whole entry, looked up): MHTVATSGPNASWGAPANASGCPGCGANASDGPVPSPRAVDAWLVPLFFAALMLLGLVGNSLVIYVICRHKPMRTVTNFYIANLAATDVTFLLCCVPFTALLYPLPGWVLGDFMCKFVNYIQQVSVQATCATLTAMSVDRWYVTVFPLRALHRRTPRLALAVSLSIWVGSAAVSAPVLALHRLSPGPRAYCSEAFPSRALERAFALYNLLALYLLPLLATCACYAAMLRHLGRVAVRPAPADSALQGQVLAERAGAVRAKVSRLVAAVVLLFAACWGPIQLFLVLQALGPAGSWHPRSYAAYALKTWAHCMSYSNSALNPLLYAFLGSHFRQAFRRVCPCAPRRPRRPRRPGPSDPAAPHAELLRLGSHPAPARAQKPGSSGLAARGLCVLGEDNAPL
Beta-2 adrenergic receptor (Homo sapiens), sequence (P07550 whole entry, looked up): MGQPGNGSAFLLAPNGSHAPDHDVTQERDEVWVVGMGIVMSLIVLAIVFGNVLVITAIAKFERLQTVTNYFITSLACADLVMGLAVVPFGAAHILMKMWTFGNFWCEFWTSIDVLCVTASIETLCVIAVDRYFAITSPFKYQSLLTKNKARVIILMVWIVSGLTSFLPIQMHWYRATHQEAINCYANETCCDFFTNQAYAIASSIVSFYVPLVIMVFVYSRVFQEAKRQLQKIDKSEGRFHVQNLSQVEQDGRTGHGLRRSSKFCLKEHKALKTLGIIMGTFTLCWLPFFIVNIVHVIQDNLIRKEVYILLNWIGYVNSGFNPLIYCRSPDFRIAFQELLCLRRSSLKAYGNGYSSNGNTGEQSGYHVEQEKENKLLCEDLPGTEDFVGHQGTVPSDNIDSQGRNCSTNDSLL

CC1(C)O[C@@H]2[C@@H](CO[C@@]3(COS(N)(=O)=O)OC(C)(C)O[C@@H]23)O1
inactive: [1] | [2] | [3] | [4] | [5] | [6] | [7] | [8] | [9] | [10] | [11] | [12] | [13] | [14] | [15] | [16] | [17] | [18] | [19]

COCc1c(C(C)C)nc(C(C)C)c(/C=C/[C@@H](O)C[C@@H](O)CC(=O)O)c1-c1ccc(F)cc1
inactive: [1] | [2] | [3] | [4] | [5] | [6] | [7] | [8] | [9] | [20] | [16] | [17] | [18] | [19]

O=C(O)CN(CC(=O)O)CC(=O)O
inactive: [1] | [2] | [3] | [4] | [5] | [6] | [7] | [8] | [9] | [10] | [11] | [12] | [13] | [14] | [15] | [16] | [17] | [18] | [19]

CC(C)OB(OC(C)C)OC(C)C
inactive: [1] | [2] | [3] | [4] | [5] | [6] | [7] | [8] | [9] | [10] | [11] | [12] | [13] | [14] | [15] | [16] | [17] | [18] | [19]

O=C(c1ccc(O)cc1)c1ccc(O)cc1O
inactive: [1] | [2] | [3] | [4] | [5] | [6] | [7] | [8] | [9] | [20] | [11] | [12] | [13] | [15] | [16] | [18] | [19]

O=C1CCC(N2C(=O)c3ccccc3C2=O)C(=O)N1 (centres undefined)
inactive: [1] | [2] | [3] | [4] | [5] | [6] | [7] | [8] | [9] | [20] | [14] | [15] | [16] | [18] | [19]

C=CCc1ccc(O)c(OC)c1
inactive: [1] | [2] | [3] | [4] | [5] | [6] | [7] | [8] | [9] | [20] | [14] | [15] | [16] | [17] | [18] | [19]

CC[Si](OC(C)=O)(OC(C)=O)OC(C)=O
inactive: [1] | [2] | [3] | [4] | [5] | [6] | [7] | [8] | [9] | [10] | [11] | [12] | [13] | [14] | [15] | [16] | [17] | [18] | [19]

Nc1cccc(C(F)(F)F)c1
inactive and 54.5 µM (active): [16]
inactive: [1] | [2] | [3] | [4] | [5] | [6] | [7] | [8] | [9] | [20] | [11] | [13] | [14] | [15] | [18] | [19]

COc1ccc2[nH]cc(CCNC(C)=O)c2c1
inactive: [1] | [2] | [3] | [4] | [5] | [6] | [7] | [8] | [9] | [20] | [14] | [15] | [16] | [17] | [18]

Brc1cc(Oc2cc(Br)c(Br)c(Br)c2Br)c(Br)c(Br)c1Br
20.5 µM (active) and inactive: [8]
inactive: [1] | [3] | [4] | [5] | [6] | [7] | [9] | [10] | [11] | [12] | [13] | [14] | [15] | [16] | [17] | [18]
68.9 µM (active) and inactive: [2]

C=CC(=O)NC(C)(C)CS(=O)(=O)O
inactive: [1] | [2] | [3] | [4] | [5] | [6] | [7] | [8] | [9] | [10] | [11] | [12] | [13] | [14] | [15] | [16] | [17] | [18]

NC(=O)c1ncn([C@@H]2O[C@H](CO)[C@@H](O)[C@H]2O)n1
inactive: [1] | [2] | [3] | [4] | [5] | [6] | [7] | [8] | [9] | [20] | [14] | [16] | [17] | [18] | [19]

C[Si]1(C)O[Si](C)(C)O[Si](C)(C)O[Si](C)(C)O1
inactive: [1] | [2] | [3] | [4] | [5] | [6] | [7] | [8] | [9] | [20] | [11] | [13] | [14] | [15] | [16] | [17] | [18] | [19]
